GBA enhancer: glucocerebrosidase activity enhancement; activation, % at 10 µM; P04062; L444P Gaucher fibroblasts, 4-MU-glucoside fluorescence, 3 days; 0.44% of 30,000 active; AID 784; in the data active = activation above about 65%;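 note: 0% = vehicle wells and 100% = positive control wells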
Target sequence (P04062 whole entry L483P): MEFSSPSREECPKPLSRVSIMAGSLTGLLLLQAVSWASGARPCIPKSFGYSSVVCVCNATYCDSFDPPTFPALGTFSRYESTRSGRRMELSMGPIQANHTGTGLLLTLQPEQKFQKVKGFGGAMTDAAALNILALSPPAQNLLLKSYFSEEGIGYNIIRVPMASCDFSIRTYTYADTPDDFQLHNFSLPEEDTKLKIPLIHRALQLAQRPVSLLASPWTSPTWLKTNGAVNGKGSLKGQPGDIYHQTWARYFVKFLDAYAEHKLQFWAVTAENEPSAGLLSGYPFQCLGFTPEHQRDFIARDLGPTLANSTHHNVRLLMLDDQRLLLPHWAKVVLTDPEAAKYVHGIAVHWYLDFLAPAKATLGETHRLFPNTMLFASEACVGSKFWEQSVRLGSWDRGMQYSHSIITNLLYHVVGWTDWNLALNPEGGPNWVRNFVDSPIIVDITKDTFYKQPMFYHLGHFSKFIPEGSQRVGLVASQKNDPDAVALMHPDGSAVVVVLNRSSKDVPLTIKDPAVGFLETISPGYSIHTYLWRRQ
* hit, by the source's call. This excerpt belongs to a sample that is enriched for hits.

SMILES	GBA enhancer
CCOC(=O)c1[nH]c(COC(=O)C2CC(=O)N(Cc3ccccc3)C2)c(C(=O)OCC)c1C (configuration not stated)	6
CC(C)n1c(N2CCN(CC(=O)Nc3ccc4c(c3)OCCO4)CC2)nc2ccccc21	-12
COc1ccc(-c2cc(C(F)(F)F)nc(NCc3ccco3)n2)cc1OC	-36
COc1cccc(N2CCN(C(=O)CCn3c(=S)[nH]c4cc5c(cc4c3=O)OCO5)CC2)c1	14
Cc1nonc1NC(=O)OCCN1CCOC1=O	88*
Cc1ccc(CNn2cnnc2SCC(=O)NC(C)(C)C)cc1	-22
Cc1cc(C)n(-c2c(F)c(F)c(CN3CCOCC3)c(F)c2F)n1	-12
COc1ccc(-c2nc(N)nc(C)c2Oc2ccccc2Br)c(O)c1	-8
CCOCCCNC(=O)C1CCN(S(=O)(=O)N2CC(C)CC(C)C2)CC1 (configuration not stated)	4
O=C(CCCn1c(=S)[nH]c2cc3c(cc2c1=O)OCO3)N1CCN(c2ccc(F)cc2)CC1	-21
Cc1nn(-c2ccccc2)c2c1C(O)n1c(nc3ccccc31)S2 (configuration not stated)	-18
O=C(c1ccc(F)cc1)N1CCN(Cc2ccccc2Br)CC1	-17
O=C(Nc1ccccc1F)N(CCCN1CCOCC1)Cc1cc2cc3c(cc2[nH]c1=O)OCCO3	-11
Cc1cccc(NC(=O)C2CC(O)CN2C(=O)OCc2ccccc2)c1 (configuration not stated)	21
CCN(C(=O)CN1CCN(c2ccc(OC)cc2)CC1)c1c(N)n(Cc2ccccc2)c(=O)[nH]c1=O	-17
CCC1C(=O)N=C(SCC(=O)Nc2cccc3ccccc23)NC1=O (configuration not stated)	4
CCc1ccc(N2CCCn3c2nc2c3c(=O)n(CCN3CCOCC3)c(=O)n2C)cc1	-20
CCCN(CCC)S(=O)(=O)c1ccc(C(=O)Nc2nnc(CSC)o2)cc1	8
O=C(N1CCOCC1)N1CCN(c2ccccn2)CC1	15
CCCCN(CC)CCCNC(=O)c1cc2cc3ccc(OC)cc3nc2o1	123*
Cc1ccc(OCC(=O)Nc2cccc(-c3nnc(-c4ccccc4)o3)c2)cc1	9
CCOC(=O)N1CCN(C(=O)c2ccc3c(=O)n(Cc4ccc(OC)cc4)c(=S)[nH]c3c2)CC1	-35
CCN1CCN(CCCNC(=O)c2cc3cc4ccc(OC)cc4nc3o2)CC1	94*
Cc1cccn2c(=O)c(C=Nc3ccccc3)c(NCCO)nc12	-23
Cc1occc1-c1nnc(SCC(=O)c2cc3ccccc3oc2=O)o1	-8
SMILES	GBA enhancer
COC(=O)c1cn(NC(=O)c2ccncc2)c(=O)c2ccccc12	74*
COc1ccc(C)cc1-n1nnnc1SCC1CCCCO1 (configuration not stated)	-12
C=CCN1CCN(C(c2ccccc2)c2nnnn2CCC(C)C)CC1 (configuration not stated)	-4
O=C(CCCN1Cc2ccccc2C1)c1ccc(F)cc1	19
CCOC(=O)COc1ccc(-c2nnc(-c3ccccc3)o2)cc1	78*
Cc1ccc(C)c(NC(=O)C2CC(O)CN2C(=O)OC(C)(C)C)c1 (configuration not stated)	72*
COc1ccc(N(CC(=O)N2CCCC(C)C2)S(=O)(=O)c2c(C)nn(C)c2C)cc1 (configuration not stated)	-13
COc1ccc(CCNC(=O)CN2C(=O)c3ccccc3S2(=O)=O)cc1	6
CC1CN(S(=O)(=O)c2ccc(NC(=O)CCN3C(=O)c4ccccc4C3=O)cc2)CC(C)O1 (configuration not stated)	-39
CC(C(=O)N(C1CC1)C1(C(=O)Nc2ccccc2)CCCC1)N1C(=O)c2ccccc2C1=O (configuration not stated)	8
Cc1cc(NS(=O)(=O)c2ccc(NC(=O)CCN3C(=O)c4ccccc4C3=O)cc2)no1	93*
Cc1ccc2c(c1)[C@H]1OCC[C@H]1[C@@H](c1ccncc1)N2	72*
Cc1cc(C)cc(N2CCN(C(=O)N3CCOCC3)CC2)c1	72*
O=S(=O)(Cc1ccccc1)N1CCc2ccccc21	5
COc1cc(Cl)ccc1NC(=O)COc1ccccc1C(=O)N1CCN(c2ccc(O)cc2)CC1	8
CC(=O)Nc1cccc(OCC(O)Cn2cnc3ccccc32)c1 (configuration not stated)	-12
Cn1c(Sc2nc3ccccc3n2C)nc2ccccc21	-20
N/C(=N/O)c1nc(N2CCCCC2)nc(N2CCCCC2)n1	89*
COc1ccc2cc3cc(C(=O)NCCc4ccc(OC)c(OC)c4)oc3nc2c1	-50
CC1c2nc3ccccc3n2C(CC(=O)NCc2ccccn2)C(=O)N1Cc1ccccc1 (configuration not stated)	15
Cc1ccc(C)n1-c1ccc(N2CCOCC2)cc1	-3
Cc1cccc2cc(CN(Cc3ccccc3)C(=O)N(C)C)c(=O)[nH]c12	-8
c1cc(Nc2ncnc3sccc23)cc(-c2nnc3n2CCCCC3)c1	34
O=C(Nc1ccccc1N1CCCC1)c1cc2ccccc2o1	-30
CCCCN(CC)S(=O)(=O)c1ccc(C(=O)Nc2nnc(CSC)o2)cc1	81*
SMILES	GBA enhancer
Nc1nc(-c2ccc(Cl)cc2)nn1C(=O)c1cccnc1	15
CCOCCCn1c(=N)c(C(=O)NCCN2CCOCC2)cc2c(=O)n3cccc(C)c3nc21	75*
Cc1cccc(NC(=O)CSc2ncnc3c2oc2ccccc23)c1	-10
COc1ccccc1N(CCC#N)C(=O)CSc1nc(-c2ccccc2)cn1N	-2
COc1cccc(-n2nnc3c(=O)n(Cc4ccccc4Cl)cnc32)c1	25
O=C(CCNS(=O)(=O)c1cccc2nsnc12)NC1CCN(Cc2ccccc2)CC1	86*
Cc1ccc2cc(C(c3nnnn3C(C)(C)C)N3CCCC3)c(=O)[nH]c2c1C (configuration not stated)	-22
C=CCn1c(-c2c[nH]c3ccccc23)n[nH]c1=S	67*
CCN(CC)S(=O)(=O)c1ccc2oc(SCC3CN=C(c4ccc(OC)cc4)S3)nc2c1 (configuration not stated)	8
CCNC(=O)c1cc2c(=O)n3cccc(C)c3nc2n1C	-18
Cc1nc(CNS(=O)(=O)c2ccc3c(c2)OCCO3)cs1	5
N#CN(CC(N)=O)c1nc(N2CCCCC2)nc(N2CCCCC2)n1	-1
Cc1cc(C)nc(N2CCN(c3nc(C)nc4c3oc3ccccc34)CC2)n1	-8
COc1ccc(OC)c(NC(=O)CSc2nnc(CNc3ccc(C)cc3C)o2)c1	-17
Cc1nc(N)sc1-c1nnc(SCC(=O)Nc2nccs2)n1C	-19
Cc1cc(C)n2nc(SCC(=O)N(C)Cc3ccccc3)nc2n1	6
Cn1c(=O)c2c(nc(CN3CCc4ccccc4C3)n2CC(=O)c2ccccc2)n(C)c1=O	9
O=C(Nc1cccc(Cl)c1)Nc1nccs1	-49
CCn1c(SCC(=O)Nc2cccc(C(C)=O)c2)nnc1C(C)C	-11
CC(C)c1ccc(NC(=O)CSc2nc3c(c(=O)[nH]2)CCC3)cc1	1
COc1cc2c(C(=O)NCCCN3CCN(c4cccc(Cl)c4)CC3)cn(C)c(=O)c2cc1OC	85*
COc1ccc(-n2c(N)c(Br)c(=O)[nH]c2=O)cc1	16
CCOC(=O)CN1C(=O)C2(OCCCO2)c2ccccc21	0
Cc1ccc(NC(=O)CN(C)S(=O)(=O)c2cccc3nsnc23)cc1C	-47
O=C(OCCN1CCCCC1)c1cc2ccccc2o1	71*
CCOC(=O)c1nnc(-c2ccccc2)o1	-17

Compound activity (PubChem)
